Experimental data from publication PMC4552634, “A New Set of Chemical Starting Points with Plasmodium falciparum Transmission-Blocking Potential for Antimalarial Drug Discovery” (PLoS ONE, 2015).
Among all 13,000 compounds or so, about 3,200 (25%) showed an effect of 50% or more. The list shows a part of the results.

These compounds were tested on P. falciparum stage V gametocytes. Conditions: 48 h, 5 µM; inhibitor.
Design: BacTiter-Glo ATP luminescence viability of purified stage V gametocytes in 384-well plates, per cent inhibition versus DMSO

Compared with COC(=O)c1cccc(OCCNC2CCN(C[C@H](O)c3ccnc4ccc(OC)cc34)CC2)c1 [TCMDC-140710], Cc1ccc(NC(=O)NC2CCN(c3ccnc4cc(Cl)ccc34)CC2)cc1 [TCMDC-133571] is lower in “% Inhibition” value: -10.21% for the first, -34.41% for the second.

Going from Cc1nnc(N2C(=N)SC(=Cc3ccc(-c4ccc(OC(F)(F)F)cc4)o3)C2=O)s1 [TCMDC-124487] to Fc1cccc(COc2ccc(Nc3ncnc4ccc(-c5nnc(C(F)(F)F)o5)cc34)cc2Cl)c1 [TCMDC-138162], the “% Inhibition” value falls from 0.8925% to -34.34%.

First: COc1nc2c(N3CCN(CCNCc4ccc5c(n4)NC(=O)CO5)CC3)ccnc2cc1F [TCMDC-135208]
Second: Cc1cc2[nH]c(-c3ccc(C(=O)NCCCN4CCN(c5cccc(Cl)c5)CC4)s3)nc2cc1Cl [TCMDC-140031]
The “% Inhibition” value of the first is lower: -25.48% for the first, -0.02415% for the second.

First: Cc1ccc(NC(=O)Nc2ccc(Cl)c(C(F)(F)F)c2)cc1-c1ccc(C(=O)NCCN2CCOCC2)cc1 [TCMDC-133589]
Second: Cc1cc2c(cc1C(F)(F)F)N(C(=O)Nc1cc(C(=O)NC3CCN(Cc4ccccc4)C3)cc(C(F)(F)F)c1)CC2 (centres unmarked) [TCMDC-139921]
The “% Inhibition” value of the first is lower: 4.722% for the first, 12.41% for the second.

Compared with CC(C)N1CCN(C(=O)c2ccc(CNCCCN3CCN(c4cccc(Cl)c4Cl)CC3)s2)CC1 [TCMDC-136520], CC(C)N1CCN(C(=O)c2ccc(CN(C)CCCN3CCN(c4cccc(Cl)c4Cl)CC3)s2)CC1 [TCMDC-136526] is higher in “% Inhibition” value: 62.19% for the first, 84.79% for the second.

Going from CN(C)CCCN1CCN(C(=O)c2cccc(-c3noc(C(F)(F)F)n3)c2)CC1 [TCMDC-132384] to CC(C)N1CCN(C(=O)c2ccc(CNCCCN3CCN(c4ccccc4C(F)(F)F)CC3)s2)CC1 [TCMDC-136704], the “% Inhibition” value rises from -19.31% to 40.48%.

Going from CC(C)N1CCN(C(=O)c2ccc(CNCCCN3CCN(c4cccc(Cl)c4Cl)CC3)o2)CC1 [TCMDC-136521] to CC(C)CCN1CCCN(Cc2ccc(C(=O)Nc3ccc(C(C)(C)C)cc3)cc2)CC1 [TCMDC-136444], the “% Inhibition” value rises from -13.79% to 35.23%.

Going from COc1cccc(Nc2nc(C)cc(NCc3ccc(-c4c(C)noc4C)cc3)n2)c1 [TCMDC-133451] to COc1cccc(Nc2nc(C)cc(NCc3ccc(-n4ccnc4)cc3)n2)c1 [TCMDC-133450], the “% Inhibition” value rises from 9.249% to 43.61%.

Going from O=C(Nc1ccc(OCc2ccccc2)cc1)c1nc2ccccc2nc1Cl [TCMDC-124732] to Fc1cccc(Nc2nc(NCc3ccc(OCc4ccccc4)cc3)nc(Nc3cccc(F)c3)n2)c1 [TCMDC-135137], the “% Inhibition” value rises from 4.904% to 60.27%.

First: Oc1ccc(CCNc2nc(NCc3cccc(OCc4cccc(F)c4)c3)nc(N3CCNCC3)n2)cc1 [TCMDC-133812]
Second: Cc1ccc(Oc2ccc(CNc3nc(Nc4cccc(F)c4)nc(Nc4cccc(F)c4)n3)cc2)cc1 [TCMDC-135138]
The “% Inhibition” value of the first is lower: -36.91% for the first, 50.43% for the second.

Compared with CC(=O)Nc1cccc(CNc2cc(C)nc(Nc3ccc(C)cc3)n2)c1 [TCMDC-133461], Cc1cc(N(C)C)nc(Nc2ccc(NC(=O)c3ccccc3F)cc2)n1 [TCMDC-124725] is lower in “% Inhibition” value: 27.64% for the first, 4.015% for the second.

First: COc1cc(Cc2cnc3nc(N)nc(N)c3c2C)cc(OC)c1OC [TCMDC-138058]
Second: Cc1cc(Br)c(OCCCON2C(N)=NC(N)=NC2(C)C)c(Br)c1 [TCMDC-131365]
The “% Inhibition” value of the first is lower: -6.965% for the first, 37.66% for the second.

Compared with COc1ccc2c(NN=Cc3ccc(F)cc3)cc(C)nc2c1 [TCMDC-142086], COc1ccc2nc(C)cc(NN=Cc3ccc(F)cc3)c2c1 [TCMDC-123973] is higher in “% Inhibition” value: 107.2% for the first, 111.2% for the second.

Compared with Cc1cc(NN=Cc2ccc(Cl)cc2)c2ccccc2n1 [TCMDC-123979], COc1ccc2nc(C)cc(NN=Cc3ccc(Cl)cc3)c2c1 [TCMDC-123971] is higher in “% Inhibition” value: 12.17% for the first, 99.29% for the second.

First: Cc1ccc2c(NN=Cc3cccc(F)c3)cc(C)nc2c1 [TCMDC-142067]
Second: Cc1ccc2nc(C)cc(NN=Cc3cccc(F)c3)c2c1 [TCMDC-142066]
The “% Inhibition” value of the first is higher: 59.3% for the first, 30.79% for the second.

First: Cc1ccc2c(NN=CC=Cc3ccccc3)cc(C)nc2c1 [TCMDC-142075]
Second: CCOc1ccc2nc(C)cc(NN=Cc3ccccc3)c2c1 [TCMDC-142094]
The “% Inhibition” value of the first is higher: -22.28% for the first, -27.91% for the second.

First: CCOc1ccc2nc(C)cc(NN=Cc3ccc(Cl)cc3)c2c1 [TCMDC-142091]
Second: CCOc1ccc2nc(C)cc(NN=Cc3ccncc3)c2c1 [TCMDC-142046]
The “% Inhibition” value of the first is higher: 100.1% for the first, -27.59% for the second.

Compared with Cc1cc(NN=Cc2ccc(F)cc2)c2ccc(F)cc2n1 [TCMDC-142039], Cc1cc(NN=Cc2ccc(F)cc2)c2cccc(C)c2n1 [TCMDC-142082] is higher in “% Inhibition” value: -75.1% for the first, 83.37% for the second.

Going from CNS(=O)(=O)Cc1ccc(Nc2nccc(Nc3cccc4c3cnn4C(=O)Nc3ccccc3)n2)cc1 [TCMDC-136315] to COC(=O)c1ccc(Nc2nccc(Nc3ccc(Oc4ccccc4)cc3)n2)cc1 [TCMDC-138560], the “% Inhibition” value falls from 19.26% to -28.54%.

Compared with Cc1nc2c(c(C)nn2C(C)(C)C)c(C)c1CCC(=O)Nc1ccc(CN2CCCC2)cc1 [TCMDC-124397], CCCC(=O)Nc1ccc(OCCCCN(CC(C)(C)C)c2ccc(C#N)c(C(F)(F)F)c2)cc1 [TCMDC-132784] is higher in “% Inhibition” value: -7.615% for the first, -2.311% for the second.

Compared with Cc1cc(Cl)c(S(=O)(=O)NC2CCCC2)cc1OCC(=O)NC1CCCCC1 [TCMDC-124353], O=C(Nc1ccc(Cl)c(Cl)c1)N1CCC(CN2CCC(c3c[nH]c4ccccc34)CC2)CC1 [TCMDC-140195] is lower in “% Inhibition” value: 26.39% for the first, -22.77% for the second.

First: COc1ccc2c(NN=Cc3cccc(F)c3)cc(C)nc2c1 [TCMDC-142085]
Second: COc1ccc2nc(C)cc(NN=Cc3cccc(F)c3)c2c1 [TCMDC-142084]
The “% Inhibition” value of the first is higher: 106.9% for the first, 32.42% for the second.

Compared with Cc1cc(NN=Cc2ccccc2F)c2cccc(C)c2n1 [TCMDC-142068], Cc1cc(NN=Cc2cccc(F)c2)c2cccc(C)c2n1 [TCMDC-142081] is higher in “% Inhibition” value: -42.7% for the first, -19.79% for the second.

First: O=C(Nc1ccc(-c2nc3ccccc3[nH]2)cc1)c1cccc([N+](=O)[O-])c1 [TCMDC-123637]
Second: CN(C)CCc1c[nH]c2ccc(C(=O)Nc3ccc(-c4ccncc4)cc3)cc12 [TCMDC-132057]
The “% Inhibition” value of the first is lower: -11.52% for the first, 19.3% for the second.

Going from O=S(=O)(Nc1ccc2nccc(N3CCNCC3)c2c1)c1ccc(-c2ccccc2)cc1 [TCMDC-139546] to Cc1n[nH]c2ccc(-c3ccc4nccc(N5CCC(N)CC5)c4c3)cc12 [TCMDC-134315], the “% Inhibition” value rises from 12.57% to 105.4%.

Going from Clc1ccc2nccc(N3CCC(CN4CCC(c5c[nH]c6ccccc56)CC4)CC3)c2c1 [TCMDC-134281] to FC(F)(F)c1ccc(NC(=S)N2CCC(CN3CCC(c4c[nH]c5ccccc45)CC3)CC2)cc1 [TCMDC-140191], the “% Inhibition” value rises from 0.1691% to 5.954%.

Going from CCN1CCN(CCCCNc2c3ccccc3nc3ccccc23)CC1 [TCMDC-137570] to CCN1CCN(CCCNc2c3ccccc3nc3ccccc23)CC1 [TCMDC-137546], the “% Inhibition” value rises from 80.96% to 84.24%.

Going from Cc1ccc(Nc2nc(C)cc(N3CCN(c4ccccc4)CC3)n2)cc1 [TCMDC-125308] to CN1CCN(c2ccc(Nc3c4ccccc4nc4ccccc34)cc2)CC1 [TCMDC-123912], the “% Inhibition” value rises from -56.11% to 39.23%.

Going from CCN1CCN(CCNc2c3ccccc3nc3ccccc23)CC1.Cl [TCMDC-137545] to CCN1CCN(c2ccc(Nc3c4ccccc4nc4ccccc34)cc2)CC1 [TCMDC-124255], the “% Inhibition” value rises from 85.19% to 96.72%.

Going from CC[C@H](NC(=O)c1c(CCCN2CCN(c3ccccc3)CC2)c(-c2ccccc2)nc2cc(O)ccc12)c1ccccc1 [TCMDC-139302] to N#Cc1ccc(N2CCN(Cc3cccc(-c4cccc(-c5nc6cc(F)ccc6[nH]5)c4)c3)CC2)nc1.O=C(O)C(F)(F)F [TCMDC-133109], the “% Inhibition” value falls from 9.444% to -21.69%.

First: CCn1c(-c2ccccc2)cc2nnc3ccccc3c21 [TCMDC-138220]
Second: Clc1ccc(Cc2nc3ccccc3[nH]2)cc1Cl [TCMDC-125878]
The “% Inhibition” value of the first is higher: 3.318% for the first, -7.507% for the second.

First: Oc1cc2c(cc1CN1CCN(Cc3ccc(Cl)s3)CC1)CCC2 [TCMDC-124882]
Second: O=C(Nc1cc(C(F)(F)F)cc(C(F)(F)F)c1)N1CCC(CCN2CCC(c3c[nH]c4ccccc34)CC2)CC1 [TCMDC-140189]
The “% Inhibition” value of the first is lower: -46.75% for the first, 108.5% for the second.

First: CCCc1ccc(N2C(N)=NC(N)=NC2(C)C)cc1 [TCMDC-137706]
Second: N#Cc1ccc2nc(-c3cc(-c4cccc(F)c4)cnc3N)[nH]c2c1 [TCMDC-133133]
The “% Inhibition” value of the first is higher: 5.239% for the first, -54.5% for the second.

Compared with Oc1ccc(-c2nc3c4cc(I)ccc4c4ccc(I)cc4c3[nH]2)cc1 [TCMDC-124199], O=C(Nc1ccc(Oc2ccccc2)cc1)N1CCC(CN2CCC(c3c[nH]c4ccccc34)CC2)CC1 [TCMDC-140194] is higher in “% Inhibition” value: -25% for the first, 35.38% for the second.

Going from O=C(Nc1ccc(Oc2ccccc2)cc1)N1CCC(CCN2CCC(c3c[nH]c4ccccc34)CC2)CC1 [TCMDC-140190] to FC(F)(F)c1ccc(NC(=S)N2CCC(CCN3CCC(c4c[nH]c5ccccc45)CC3)CC2)cc1 [TCMDC-140188], the “% Inhibition” value rises from 106% to 107.1%.

For O=C(Nc1cc(C(F)(F)F)cc(C(F)(F)F)c1)N1CCC(CN2CCC(c3c[nH]c4ccccc34)CC2)CC1 [TCMDC-140192], the “% Inhibition” value was -4.081%.
